Data: PubChem BioAssay (NCATS)
Several values for one entry are separate records, joined by “and”; a condition that tells them apart may be missing. Equal entries are not always repeated. Records with an inconclusive call do not appear. Where a call stands in place of a potency, no number is given. A number with no mark means an inactive call. Activity calls are given as the source filed them. Calls follow the shape of the dose curve; as a rule, active = well fitted cell-killing curve with a large enough effect; inconclusive = small, poorly fitted or top-dose-only effect, or effect the other way; inactive = no such curve, though single readings can be large or run the other way.

Columns and labels:
[1] = Viability qHTS for spleen associated tyrosine kinase inhibitor (SYKi) naive MV4-11 cells (AID 1963823); also: nearly all actives have a fitted effect of over 40% in size
How it was run: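 CellTiter-Glo luminescence, 10 min room-temperature incubation, gave viability. Cells: naive MV4-11 (500/well), treated 72 hr at 37 C, 5% CO2.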

[2] = Viability qHTS for spleen associated tyrosine kinase inhibitor (SYKi) drug resistant MV4-11 cells (AID 1963824); also: nearly all actives have a fitted effect of over 35% in size
How it was run: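 SYK-inhibitor-resistant MV4-11 AML cells were seeded at 500 per well onto compound and cultured 72 hours (37 °C, 5% CO2). CellTiter-Glo was then added, and after 10 min at room temperature, luminescence gave viability.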
Potency is read from the fitted curve at half-maximal effect.

Row | Compound | viability (% of control) [1] | viability, % of control [2] | Potency [1] | Potency [2]
1 | C[C@@H]1O[C@@H](O[C@H]2[C@H](O)[C@@H](O)[C@H](OC[C@H]3O[C@@H](OC(=O)[C@]45CCC(C)(C)C[C@H]4C4=CCC6[C@@]7(C)C[C@@H](O)[C@H](O)[C@@](C)(CO)C7[C@H](O)C[C@@]6(C)[C@]4(C)CC5)[C@H](O)[C@@H](O)[C@@H]3O)O[C@@H]2CO)[C@H](O)[C@H](O)[C@H]1O (stereo partly drawn) | 86.1% [at 9.25 µM] | 79.5% [at 9.25 µM] | – | –
2 | CC(C)c1cc(C(=O)N2CC[C@H](NC(=O)C3CC3)C2)n[nH]1 | – | – | inactive | inactive
3 | CC(C)CC[C@@H](O)[C@](C)(O)[C@H]1CC[C@@]2(O)C3=CC(=O)[C@@H]4C[C@@H](O)[C@@H](O)C[C@]4(C)[C@H]3CC[C@]12C | – | – | inactive | inactive
4 | C=C[C@H]1[C@H](O[C@@H]2O[C@H](CO)[C@@H](O)[C@H](O)[C@H]2O)OC=C2C(=O)OCC[C@]21O | – | – | inactive | inactive
5 | CC1[C@@H](O)[C@@H](O)C2[C@]3(C)C(C[C@H]4OC(=O)[C@H](O)[C@]1(O)[C@@]24C)C(C)(O)C[C@H](O)[C@H]3O (stereo partly drawn) | – | – | inactive | inactive
6 | O=Nc1c2[nH]c3ccccc3nc-2c2ccccc12 | – | – | 5.8 µM (active) | 10.3 µM (active)
7 | C=C1C2(CCC(=O)OC2(C)C)CC(OC(=O)/C(C)=C/C)C2(C)C13OC14C(=O)OC(C)(C(=O)C12C(=O)OC4C)C3OC(C)=O (stereo not drawn) | – | – | inactive | inactive
8 | O=C1NC(Cc2ccc(O)cc2)C(=O)N2CCCC12 (stereo not drawn) | – | – | inactive | inactive
9 | CN1CCN(C2Cc3ccccc3Sc3ccc(Cl)cc32)CC1 (stereo not drawn) | – | – | 3.35 µM (active) | 3.35 µM (active)
10 | CC(C)CC(=O)O[C@@H]1OC=C(CO[C@@H]2O[C@H](CO[C@@H]3O[C@H](CO)[C@@H](O)[C@H](O)[C@H]3O)[C@@H](O)[C@H](O)[C@H]2O)[C@H]2C[C@H](O)[C@@H](CO)[C@@H]12 | – | – | inactive | inactive
11 | Cc1noc(C)c1-c1cc(O)cc(C(O)c2ccccc2)c1 (stereo not drawn) | – | – | 1.46 µM (active) | 1.46 µM (active)
12 | CC1OC(OC2C(CO)OC(OCC3OC(OC(=O)C45CCC(C)(C)CC4C4=CCC6C7(C)CCC(OC8OC(C(=O)O)C(O)C(OC9OC(CO)C(O)C(O)C9O)C8O)C(C)(C)C7CCC6(C)C4(C)CC5)C(O)C(O)C3O)C(O)C2O)C(O)C(O)C1O (stereo not drawn) | 92.6% [at 9.25 µM] | 105% [at 9.25 µM] | – | –
13 | O=C1N=C(O)S/C1=C\c1ccc2nccnc2c1 | – | – | 13 µM (active) | 13 µM (active)
14 | CC(=O)N[C@H]1[C@H](O[C@H]2CC[C@@]3(C)C(CC[C@]4(C)C3CC=C3C5CC(C)(C)CC[C@]5(C(=O)O)[C@H](O[C@@H]5O[C@H](CO)[C@@H](O)[C@H](O)[C@H]5O)C[C@]34C)C2(C)C)O[C@H](CO[C@@H]2OC[C@H](O)[C@H](O)[C@H]2O[C@@H]2OC[C@@H](O)[C@H](O)[C@H]2O)[C@@H](O)[C@@H]1O (stereo partly drawn) | 57% [at 9.25 µM] | 81.4% [at 9.25 µM] | – | –
15 | C=C1C2(C)CC3C4(C)OC(C5OC56C4=CC(=O)OC6(C)C)C3(C)C13C(=O)OC(C)C3(O)C2=O (stereo not drawn) | – | – | inactive | inactive
16 | Cc1cc(C)c(CNC(=O)c2cc(-c3ccc(N4CCN(C)CC4)nc3)cc3c2c(C)cn3C(C)C)c(=O)[nH]1 | – | – | 13.2 µM (active) and 18.6 µM (active) | 14.8 µM (active) and 16.6 µM (active)
17 | CC1(C)COC(=O)[C@@H]1O[C@@H]1O[C@H](CO)[C@@H](O)[C@H](O)[C@H]1O | – | – | inactive | inactive
18 | CC(C)C1CCC(C(=O)N[C@@H](Cc2ccccc2)C(=O)O)CC1 (stereo partly drawn) | – | – | inactive | inactive
19 | CC1=CC(=O)C2C(C)(C)CCC[C@]2(C)[C@H]1CO (stereo partly drawn) | – | – | inactive | inactive
20 | Cc1ccc(C(=O)Nc2noc3ccccc23)cc1 | – | – | inactive | 10.3 µM (active)
21 | O=C(Nc1ccn[nH]1)c1c(F)cccc1F | – | – | inactive | inactive
22 | CONC(=O)c1ccccc1Nc1cc(Nc2cc(C)nn2C(C)C)ncc1Cl | – | – | 6.61 µM (active) | 13.2 µM (active)
23 | Oc1cccc(C2NC(=S)Nc3cccc(F)c32)c1 (stereo not drawn) | – | – | 4.61 µM (active) | 2.91 µM (active)
24 | CCOC(CN1C(=O)[C@](CC(=O)Nc2ccc(C)cc2)(NC(=O)Nc2ccc(C)cc2)c2ccccc21)OCC | – | – | 18.6 µM (active) | 14.8 µM (active)
